Results: PubChem BioAssay AID588342 (National Center for Advancing Translational Sciences (NCATS), 2011)
About 25,000 (6.9%) of roughly 360,000 compounds were called active. Roughly 9% stayed inconclusive and do not appear here. Calls follow the shape of the dose curve; as a rule, active = well fitted inhibition curve with a large enough effect; inconclusive = small, poorly fitted or top-dose-only effect; inactive = flat fitted curve, though single readings scatter. What follows is part of a selection rich in actives, with near analogues and random picks from the rest. Entries that show only a call come without a potency.

The compounds below were run against Luciferin 4-monooxygenase (Photinus pyralis) (UniProt P08659) (assay: qHTS profiling assay for firefly luciferase inhibitor/activator using purifed enzyme and Km concentrations of substrates (counterscreen for miR-21 project)). Details: purified FLuc, luminescence inhibition; series mostly up to 57.5 µM.
Luciferin 4-monooxygenase (Photinus pyralis), sequence (P08659 whole entry, looked up): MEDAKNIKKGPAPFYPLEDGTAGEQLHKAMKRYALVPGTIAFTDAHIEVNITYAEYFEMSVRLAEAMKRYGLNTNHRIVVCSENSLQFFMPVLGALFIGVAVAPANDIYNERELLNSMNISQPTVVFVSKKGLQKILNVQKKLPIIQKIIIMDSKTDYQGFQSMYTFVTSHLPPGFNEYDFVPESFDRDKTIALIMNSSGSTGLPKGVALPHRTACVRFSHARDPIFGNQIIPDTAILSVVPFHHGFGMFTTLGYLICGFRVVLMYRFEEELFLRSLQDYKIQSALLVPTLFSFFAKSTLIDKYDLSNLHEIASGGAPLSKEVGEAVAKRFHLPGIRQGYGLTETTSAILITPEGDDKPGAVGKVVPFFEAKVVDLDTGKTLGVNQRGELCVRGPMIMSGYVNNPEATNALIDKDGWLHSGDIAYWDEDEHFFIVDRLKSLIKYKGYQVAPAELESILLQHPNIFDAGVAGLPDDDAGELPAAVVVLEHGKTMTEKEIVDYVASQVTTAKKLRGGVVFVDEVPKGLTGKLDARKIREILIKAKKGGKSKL
Text: MLPCN Grant: 1 R21 NS059478-01 (miR-21 grant) Assay Provider: NCGC NCGC Assay Overview: Firefly (Photinus pyralis) luciferase is one of the most commonly used transcriptional reporters for a number of reasons. It is considered one of the more dynamically responsive reporters -that is, responsive to changes in reporter transcription - as it requires no post-translational modifications and is enzymatically active directly after protein synthesis (Wood, 1998). Additionally, the half-life of the luciferase protein is short relative to other reporter-gene products (Wood, 1995). Whereas reporters with long half-lives potentially allow for increased signal due to accumulation of reporter-gene product, once accumulated in the cell, dynamic changes in reporter-gene expression may be difficult to detect(Fan and Wood, 2007; Almond et al., 2004). It has been shown that wild-type P. pyralis luciferase has a half-life of approximately […] hours in mammalian cells (Thompson et al., 1991). Firefly luciferase reporter-gene assays are also generally considered one of the most sensitive assay types (Wood, 1995; Wood, 1998). Although light produced in a bioluminescence reaction is of lower intensity than that produced during fluorescence emission, this is offset by little to no background light inherent to luminescent assays. Thus the luciferase reporter can be expressed at much lower levels than fluorescent proteins while still providing robust signal. # However, it was initially observed, in 1991, by Thompson et al., that compounds that resemble the substrates of firefly luciferase (FLuc) can act as competitive inhibitors of the enzyme, and that these compounds, upon interaction with luciferase in the cell, can actually stabilize the protein and increase its half-life. Accumulated intracellular FLuc protein can be measured as an increase in luminescence signal, upon addition of detection reagents (which contain high concentrations of FLuc substrates) commonly used in high-throughput screening. In cell-based reporter gene assays that use FLuc as the reporter gene to quantitate the potential influence of a given compound against the target biology, this apparent increase in luminescence can mistakenly be interpreted as identification of a compound that is active against the target of interest. This is the case for the miR-21 FLuc reporter gene assay used to identify inhibitors of the miR-21 pathway (PubChem AID 2289) - compounds of interest will inhibit miR-21 biogenesis/expression or activity, and are identified by causing an increase in luminescence, due to increased FLuc translation. However, FLuc inhibitory compounds that stabilize the FLuc protein will give an identical read-out, making it difficult to distinguish compounds that are active against the target from those active against FLuc. Previous profiling work to determine the prevalence of compounds that affect FLuc enzymatic activity (PubChem AID 411) identified that ~3% of the MLSMR library (then at ~72K) inhibited FLuc. […] Since the MLSMR had grown to ~350K compounds, and since it was expected that a significant percentage of compounds found active in the miR-21 FLuc assay would be FLuc inhibitors, the library was screened for activity against FLuc using a biochemical assay of purified FLuc and KM concentrations of FLuc substrates (D-luciferin and ATP).
NCGC Assay Protocol Summary: Reagents: 50mM Tris acetate, pH 7.5; 10mM Mg acetate; 10uM D-luciferin (Sigma #L9504); 10uM ATP; 0.01% Tween-20; 0.05% BSA; 10nM P. pyralis luciferase (Sigma #L9506) Control compounds used were two known firefly luciferase inhibitors (compounds (2) and (5) in Auld et al., 2010), and DMSO. […]
Also: nearly all actives have a fitted effect of over 55% in size.

Row | SMILES | Potency
1 | COc1ccc(CNC(=O)C2CCN(C(=O)c3ccccc3)CC2)cc1 | inactive
2 | Cc1cccc(N2CCN(c3c(CN4CCCC4)c(=O)oc4ccccc34)CC2)c1C | inactive
3 | COc1ccc(SCc2cc(=O)c3ccc(C)c(C)c3[nH]2)cc1 | inactive
4 | CCOC(=O)N1CCC(NC(=O)CCc2ccccc2)CC1 | inactive
5 | COc1ccc(-c2nnc(SCc3cccnc3)o2)cc1 | 21.3 µM (active)
6 | Cc1nc2ccc(NC(=O)C(F)(F)F)cc2o1 | inactive
7 | Cc1cc(=O)n(CC(=O)Nc2cccc([N+](=O)[O-])c2)c(-n2nc(C)cc2C)n1 | inactive
8 | COc1ccc(/C=N/OCc2ccccc2C#N)c(OC)c1 | 21.3 µM (active)
9 | Cc1ccc(C(=O)OCC(=O)Nc2ccc(Cl)cn2)cc1S(=O)(=O)N1CCOCC1 | inactive
10 | CC1CCc2sc(C(=O)NCC(c3ccco3)N3CCCCC3)cc2C1 (stereo not given) | inactive
11 | Cc1c(C(=O)OC(C)C)sc(NC(=O)c2cccnc2)c1C#N | 6.75 µM (active)
12 | Cc1cc([N+](=O)[O-])ccc1NC(=O)C1CCCO1 (stereo not given) | inactive
13 | COc1ccc(C(=O)NCc2ccc(C)cc2)cc1S(=O)(=O)N1CCCC1 | inactive
14 | CCOC(=O)CNC(=O)c1cc2c(=O)n3cccc(C)c3nc2s1 | inactive
15 | COc1cc(C(=O)NCC(c2ccc(Cl)cc2)N2CCOCC2)cc(OC)c1OC (stereo not given) | inactive
16 | C[C@H](NC(=O)c1[nH]cnc1C(=O)Nc1nccs1)c1ccccc1 | inactive
17 | CN1CCN(S(=O)(=O)c2ccc(N3CCN(c4ccccc4O)CC3)c([N+](=O)[O-])c2)CC1 | inactive
18 | COc1cccc(CNC(=O)COc2cc(O)c3c(c2)OC(C)(C)CC3=O)c1 | inactive
19 | COc1ccccc1N1CCN(c2ncnc3onc(-c4cccc(Cl)c4)c23)CC1 | inactive
20 | COc1cccc(N2CCN(CC(=O)Nc3ccnn3C3CCCC3)CC2)c1 | inactive
21 | Cc1cccc(NC(=O)CSc2ncc(-c3ccccc3)[nH]2)c1C | 13.5 µM (active)
22 | CCN(CC)C(=O)CSc1ncnc2c1cnn2-c1ccccc1 | 16.9 µM (active)

Row | SMILES | Potency
23 | COc1ccc(S(=O)(=O)NCCCCOc2ccc(Cl)cc2)cc1 | inactive
24 | Cc1ccc(-c2nc(-c3ccncc3)no2)c(C)c1 | 2.13 µM (active)
25 | Cc1ccnc(NC(=O)CCCOc2ccccc2)c1 | inactive
26 | COc1ccc(-c2noc(C(C)NS(=O)(=O)c3ccc(NC(C)=O)cc3)n2)cc1 (stereo not given) | inactive
27 | CN(C(=O)CSc1nc(C2CC2)nc2ccccc12)c1nc(-c2ccccc2)cs1 | inactive
28 | COc1ccc2oc(=O)c(C(=O)N3CCCc4ccccc43)cc2c1 | inactive
29 | COc1cc(/C=N/Nc2nn3cnnc3c3ccccc23)cc(OC)c1OC | 0.953 µM (active)
30 | CC(=O)c1ccc(NC(=O)CSC(=S)N2CCCC2)cc1 | inactive
31 | Cc1c(NS(=O)(=O)c2ccc(Cl)cc2)c(=O)n(-c2ccccc2)n1C | inactive
32 | CCCN(CCC)S(=O)(=O)c1ccc(C(=O)Nc2sc3c(c2C(=O)OC)CCN(CC)C3)cc1 | inactive
33 | Cc1[nH]n(-c2ccccc2)c(=O)c1CCOC(=O)c1ccc(C(F)(F)F)cc1 | 21.3 µM (active)
34 | COc1ccc(CNC(=O)CSc2n[nH]c(-c3ccc(F)cc3)n2)cc1 | inactive
35 | Cc1c(Cl)cccc1NC(=O)C1CCCN(c2ncnc3onc(C)c23)C1 (stereo not given) | inactive
36 | COc1cc(NC(=O)c2noc3c2CSc2ccccc2-3)cc(OC)c1OC | inactive
37 | COc1cc(OC)cc(-c2nc3nc(C)c(CCC(=O)Nc4ccccc4)c(C)n3n2)c1 | inactive
38 | N#Cc1nc(/C=C/c2ccc(F)cc2)oc1NCc1ccc(F)cc1 | inactive
39 | CC(=O)c1ccccc1NC(=O)C1CC(=O)N(c2ccc3c(c2)OCCO3)C1 (stereo not given) | inactive
40 | C[C@H](NC(=O)c1ccccc1)C(=O)OCC(=O)c1c[nH]c2ccccc12 | inactive
41 | Cc1csc(NC(=S)Nc2cccc(Cl)c2)n1 | 4.78 µM (active)
42 | CC(=O)c1ccc(N2CCN(C3C(=O)c4ccccc4N3C(C)=O)CC2)cc1 (stereo not given) | inactive
43 | Cc1ccc(CNC(=O)CSc2nnc3c(n2)[nH]c2ccc(F)cc23)cc1 | inactive
44 | NC(=O)CSc1nc2c(oc3ccccc32)c(=O)n1Cc1ccccc1 | inactive

Row | SMILES | Potency
45 | CCOc1ccc(-c2nc(C)sc2CC(=O)O)cc1 | inactive
46 | O=C(O[C@H]1[C@H](Cc2ccccc2)NS(=O)(=O)[C@H]2C[C@@H]3C=C[C@]12O3)c1ccc([N+](=O)[O-])cc1 | inactive
47 | O=C(Nc1nc2c(s1)CCCC2)c1ccccc1F | 0.338 µM (active)
48 | CCc1ccccc1OCC(=O)Nc1ccc(C)c(S(=O)(=O)N2CCCCCC2)c1 | inactive
49 | NC(=O)N/N=C\c1cccs1 | inactive
50 | CCOC(=O)c1ccc(NC(=O)Cn2c(=O)cc(C)c3c(C)nn(-c4cccc(F)c4)c32)cc1 | inactive
51 | CCc1nnc(NC(=O)CCCSc2nc3ccccc3[nH]2)s1 | inactive
52 | COc1ccccc1Nc1nnc(SC(C)C(=O)NC2CC2)s1 (stereo not given) | inactive
53 | CCCn1nc(C(=O)OCc2nc(N)nc(Nc3ccccc3C)n2)c2ccccc2c1=O | inactive
54 | CCC1=NN2C(=N)/C(=C/c3cc(C)n(-c4ccccc4)c3C)C(=O)N=C2S1 | 26.9 µM (active)
55 | Cn1nc(-c2ccccc2)c(-c2ccccc2)c(C(=O)Nc2ccc(S(N)(=O)=O)cc2)c1=O | inactive
56 | O=C(NCCc1ccc(C(F)(F)F)cc1)c1ccc2c(c1)OCO2 | inactive
57 | CCN(CC)C(=O)CSc1nc2cc3c(cc2c(=O)n1CCCC(=O)NCc1ccc2c(c1)OCO2)OCO3 | inactive
58 | O=C(CCNC(=O)Cn1ccc2ccccc2c1=O)NCCC1=CCCCC1 | inactive
59 | CCCn1c2ccccc2c2cnn(CC(=O)N3CCCC(C(=O)OCC)C3)c(=O)c21 (stereo not given) | inactive
60 | Cc1ccc(C)c(N2CCN(C(=O)CCc3nc4ccccc4[nH]3)CC2)c1 | inactive
61 | CC(C)c1ccc(NC(=O)c2cc(S(=O)(=O)N3CCc4ccccc4C3)ccc2F)cc1 | inactive
62 | Oc1ccc(N=Cc2c(O)ccc3ccccc23)cc1 | 16.9 µM (active)
63 | CCOc1ccccc1NC(=O)C1=C(C)Nc2ncnn2C1c1ccc(NC(C)=O)cc1 (stereo not given) | inactive
64 | CC1CCCCC12NC(=O)N(CC(=O)Nc1ccc(S(=O)(=O)Nc3ncccn3)cc1)C2=O (stereo not given) | inactive
65 | CCCOc1ccc(NC(=O)C2OC3OC(C)(C)OC3C3OC(C)(C)OC23)cc1 (stereo not given) | inactive
